Activity calls are given as the source filed them. Unless noted, calls follow the shape of the dose curve; as a rule, active = well fitted curve in the direction sought with a large enough effect in the repeat runs; inconclusive = weak or mixed curves; inactive = no such curve, though single readings can be large; an effect the other way counts as inactive or inconclusive.
Experiments:
[1] = qHTS assay for small molecule agonists of the p53 signaling pathway (AID 651631; calls by dose curve; also: nearly all actives have a fitted effect of over 15% in size; also: potency is read from the fitted curve at half-maximal effect)
Outline: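 Fluorescence intensity from cleaved LiveBLAzer B/G substrate (2 h, room temperature) served as the signal. Beforehand, HCT-116 reporter cells bearing p53 response elements were treated 16 h at 37 °C with DMSO-dissolved compounds.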

[2] = qHTS assay for small molecules that induce genotoxicity in human embryonic kidney cells expressing luciferase-tagged ATAD5 (AID 651632); also: nearly all actives have a fitted effect of over 15% in size
Outline: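 HEK293T cells carrying a luciferase reporter tagged to ATAD5 were exposed to compound or DMSO vehicle for 16 hr at 37C, 5% CO2. Amplite was added, and after 30 min at room temperature luciferase activity was read as a marker of ATAD5 induction.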

[3] = qHTS assay for small molecule agonists of the p53 signaling pathway - cell viability (AID 651633; calls by dose curve; also: nearly all actives have a fitted effect of over 30% in size; also: potency is read from the fitted curve at half-maximal effect)
Outline: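 p53RE-bla cells were treated with compound for 16 hours at 37 C. Cytotoxicity was then measured as CellTiter-Glo luminescence after 30 min at room temperature.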

[4] = qHTS assay for small molecule disruptors of the mitochondrial membrane potential - cell viability (AID 720634; calls by dose curve;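 also: human HepG2 liver cancer cells; nearly all actives have a fitted effect of over 20% in size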)
Outline: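 HepG2 cells seeded overnight at 37 C, then exposed to compound or DMSO for 1 hr at 37 C, 5% CO2. m-MPI dye added, then CellTiter-Glo for 30 min at room temperature; viability read as ATP luminescence.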

[5] = qHTS assay to test for compound auto fluorescence at 590 nm (red) in HepG2 cells (AID 720674)
Outline: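 HepG2 cells, 2,000 per well in MEM with 10% FBS, attached overnight at 37 C, then got 23 nL compound or DMSO. After 1 hr at 37 C, 5% CO2, red fluorescence was read at 540/590 nm against Rose Bengal sodium as reference.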

[6] = qHTS assay to test for compound auto fluorescence at 535 nm (green) in HepG2 cells (AID 720675)
[7] = qHTS assay to test for compound auto fluorescence at 460 nm (blue) in HEK293 cells (AID 720678)
Outline: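 Cells were seeded and left to adhere for 4-5 hr at 37C. Compounds were then pin-transferred. After an overnight incubation at 37C under 5% CO2, intrinsic fluorescence at 405/460 nm was measured and referenced to triamterene.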

[8] = qHTS assay to test for compound auto fluorescence at 590 nm (red) in HEK293 cells (AID 720679)
Outline: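 Each well held 2,000 HEK293 cells in medium containing 10% dialyzed FBS. Following 4-5 hr attachment at 37C, 23 nL test compound or DMSO was added; plates sat overnight, and red fluorescence (540/590nm) was recorded.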

[9] = qHTS assay to test for compound auto fluorescence at 535 nm (green) in HEK293 cells (AID 720680)
[10] = qHTS assay to test for compound auto fluorescence at 460 nm (blue) in HEK293 cell free culture (AID 720681)
Outline: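 Compounds were added to cell-free DMEM with 10% FBS and fluorescence read directly. The blue channel used 405 nm excitation and 460 nm emission, with triamterene as the reference fluorophore.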

[11] = qHTS assay to test for compound auto fluorescence at 535 nm (green) in HEK293 cell free culture (AID 720682)
Outline: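 Intrinsic compound fluorescence is measured in culture medium containing 10% FBS, with excitation at 485 nm and detection at 535 nm, referenced to fluorescein.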

[12] = qHTS assay to test for compound auto fluorescence at 590 nm (red) in HEK293 cell free culture (AID 720683)
Outline: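 Cell-free wells of DMEM with 10% FBS received compound, and intrinsic fluorescence was read at excitation/emission 540/590 nm. Values expressed as equivalence to Rose Bengal sodium.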

[13] = qHTS assay to test for compound auto fluorescence at 590 nm (red) in HepG2 cell free culture (AID 720684)
Outline: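 Compounds are added to culture medium (MEM, 10% FBS) lacking cells, then fluorescence is read at excitation 540 nm, emission 590 nm, with Rose Bengal sodium as the equivalency standard.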

[14] = qHTS assay to test for compound auto fluorescence at 460 nm (blue) in HepG2 cell free culture (AID 720685)
Outline: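 Compound (23 nL) or DMSO pinned into cell-free MEM with 10% FBS; blue fluorescence read at 405/460 nm excitation/emission, expressed as auto-fluorescence equivalency to triamterene.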

[15] = qHTS assay to test for compound auto fluorescence at 535 nm (green) in HepG2 cell free culture (AID 720686)
[16] = qHTS assay to test for compound auto fluorescence at 460 nm (blue) in HepG2 cells (AID 720687)
Outline: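 HepG2 cells in MEM with 10% FBS, attached overnight at 37 C, were exposed to compound or DMSO for 1 hr at 37 C, 5% CO2. Blue fluorescence was read at 405/460 nm, with triamterene as reference fluorophore.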

[17] = target: Glucocorticoid receptor (Homo sapiens) (UniProt P04150); test: qHTS assay to identify small molecule agonists of the glucocorticoid receptor (GR) signaling pathway (AID 720691; active = well fitted activation curve with a large enough effect in the signal ratio in the repeat runs, not every such curve was filed as active; inconclusive = weak or mixed curves, or effect the other way; inactive = no such curve, though single readings can be large or run the other way; the % refers to the signal ratio; also: potency is read from the fitted curve at half-maximal effect); details: GR-bla HeLa, beta-lactamase reporter ratio, 18 h; activation: at 62.4 µM (top of the series)
Sequence of Glucocorticoid receptor (Homo sapiens) (P04150 whole entry, looked up): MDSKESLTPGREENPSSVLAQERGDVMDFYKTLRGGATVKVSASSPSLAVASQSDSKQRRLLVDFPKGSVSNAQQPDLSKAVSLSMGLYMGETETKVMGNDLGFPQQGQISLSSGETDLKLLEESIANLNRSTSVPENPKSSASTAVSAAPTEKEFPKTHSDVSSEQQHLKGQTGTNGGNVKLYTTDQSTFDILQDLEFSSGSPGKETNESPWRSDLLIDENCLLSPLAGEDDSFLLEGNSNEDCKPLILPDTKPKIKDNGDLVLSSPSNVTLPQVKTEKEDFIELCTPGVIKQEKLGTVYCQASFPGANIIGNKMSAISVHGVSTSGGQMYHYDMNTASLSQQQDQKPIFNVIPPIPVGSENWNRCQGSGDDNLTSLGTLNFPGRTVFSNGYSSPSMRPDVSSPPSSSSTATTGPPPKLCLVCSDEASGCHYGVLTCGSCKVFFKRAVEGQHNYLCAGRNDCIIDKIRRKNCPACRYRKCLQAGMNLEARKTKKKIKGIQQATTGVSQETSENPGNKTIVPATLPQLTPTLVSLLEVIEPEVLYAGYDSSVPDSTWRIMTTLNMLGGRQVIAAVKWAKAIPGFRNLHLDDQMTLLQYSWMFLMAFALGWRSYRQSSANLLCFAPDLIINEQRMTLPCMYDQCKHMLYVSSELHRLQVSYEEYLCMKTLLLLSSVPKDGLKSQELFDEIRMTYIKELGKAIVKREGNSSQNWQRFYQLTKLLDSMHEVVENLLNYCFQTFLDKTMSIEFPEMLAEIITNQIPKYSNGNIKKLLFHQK
Outline: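 GR-bla HeLa cells (beta-lactamase reporter under glucocorticoid response element) were plated 4 h at 37 C/5% CO2, given compounds in DMSO, and incubated 18 h at 37 C. LiveBLAzer B/G FRET substrate was added for 2 h at room temperature, then fluorescence intensity read.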

[18] = qHTS assay for small molecules that induce genotoxicity in human embryonic kidney cells expressing luciferase-tagged ATAD5 - cell viability (AID 651634; calls by dose curve; also: nearly all actives have a fitted effect of over 25% in size; also: potency is read from the fitted curve at half-maximal effect)
Outline: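 HEK293T cells expressing luciferase-tagged ATAD5 were exposed to compound or DMSO for 15.5 hr at 37C, 5% CO2. Viability was then read as live-cell protease activity by CellTiter-Fluor fluorescence after 30 min at 37C.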

[19] = qHTS assay for small molecule disruptors of the mitochondrial membrane potential (AID 720635); also: potency is read from the fitted curve at half-maximal effect
Outline: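 HepG2 cells exposed to compound 1 hr at 37C, then Mito-MPS dye 30 min. Ratio read of aggregate (540/590 nm) versus monomer (490/535 nm) fluorescence.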

[20] = target: Glucocorticoid receptor (Homo sapiens) (UniProt P04150); test: qHTS assay to identify small molecule antagonists of the glucocorticoid receptor (GR) signaling pathway (AID 720692; active = well fitted inhibition curve with a large enough effect in the signal ratio in the repeat runs, not every such curve was filed as active; inconclusive = weak or mixed curves, or effect the other way; inactive = no such curve, though single readings can be large or run the other way; the % refers to the signal ratio)
Outline: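 GR-bla HeLa cells (beta-lactamase reporter under glucocorticoid response element) were pre-plated 4 h at 37 C, treated with compounds plus 5 nM dexamethasone (final) for 18 h, then read by LiveBLAzer B/G FRET fluorescence after 2 h.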

Measured: Potency

C=CCNC1=C2C[C@@H](C)C[C@H](OC)[C@H](O)[C@@H](C)/C=C(\C)[C@H](OC(N)=O)[C@@H](OC)/C=C\C=C(/C)C(=O)NC(=CC1=O)C2=O
active: [1] 0.168 µM
not listed: [18] | [19] | [20]
inactive: all other assays above

CC1CCC(NC(=O)N(CCCl)N=O)CC1 (centres undefined)
not listed: [2]
inactive: all other assays above

O=C1C(=O)c2ncccc2-c2cccnc21
active: [1] 1.68 µM | [19] 26.6 µM
not listed: [3] | [7] | [10] | [14] | [16] | [20]
inactive: all other assays above

CCC(Cc1c(I)cc(I)c(O)c1I)C(=O)O (centres undefined)
not listed: [5] | [12] | [19] | [20]
inactive: all other assays above

Cc1ccccc1CNc1ncnc2c1ncn2[C@@H]1O[C@H](CO)[C@@H](O)[C@H]1O
not listed: [2] | [20]
inactive: all other assays above

C[C@]12C=CC(=O)C=C1CC[C@@H]1[C@@H]2[C@@H](O)C[C@@]2(C)[C@H]1CC[C@]2(O)C(=O)COC(=O)CCC(=O)O
active: [17] 0.268 µM [inconclusive]
not listed: [2] | [20]
inactive: all other assays above

O=C(O)CO.[NH2-].[NH2-].[Pt+2]
not listed: [1] | [17] | [20]
inactive: all other assays above

O=C(Nc1ccc(O)cc1)c1ccccc1O
active: [19] 5.96 µM
not listed: [2] | [4]
inactive: all other assays above

O=P(O)(O)OC[C@H]1O[C@](O)(COP(=O)(O)O)[C@@H](O)[C@@H]1O
not listed: [1] | [17] | [20]
inactive: all other assays above

CC(C)C(=O)OCC(=O)[C@@]12O[C@H](C3CCCCC3)O[C@@H]1C[C@H]1[C@@H]3CCC4=CC(=O)C=C[C@]4(C)[C@H]3[C@@H](O)C[C@@]12C
active: [19] 7.84 µM
not listed: [1] | [16] | [17] | [20]
inactive: all other assays above

CC[C@H](C)[C@H]1O[C@]2(CC[C@@H]1C)C[C@@H]1C[C@@H](C/C=C(\C)[C@@H](O[C@H]3C[C@H](OC)[C@@H](O[C@H]4C[C@H](OC)[C@@H](O)[C@H](C)O4)[C@H](C)O3)[C@@H](C)/C=C/C=C3\CO[C@@H]4[C@H](O)C(C)=C[C@@H](C(=O)O1)[C@]34O)O2
active: [3] 4.22 µM | [18] 2.98 µM | [19] 7.5 µM
not listed: [1] | [17] | [20]
inactive: all other assays above

CC(O)[C@H]1CC[C@H]2[C@@H]3CC[C@@H]4C[C@@H](O)CC[C@]4(C)[C@H]3CC[C@]12C (some centres undefined)
not listed: [1] | [17] | [20]
inactive: all other assays above
